Hit rate of the full screen: of about 2,300 compounds, about 350 (15%) were called active. The list is a sample of the results. Measured potencies and affinities stand elsewhere. Values without a mark were called inactive. How the calls were made is not given here.

A short description of this assay: HepG2 cell cytotoxicity, dose response, cytotoxicity control for non-replicating M. tuberculosis project (AID 489018).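 Further: HepG2 human liver cells; 100% = vehicle-treated cells and 0% = background signal.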 The following applies: series mostly up to 20 µM; viability: at the top concentration.
Take `O=C(Nc1ccccc1F)c1ccc([N+](=O)[O-])s1`: the “viability” value was 110% [at 5 µM]. Turning to `CCOc1ccc(OCc2ccc(C(=O)OCc3ccccn3)o2)cc1`, the “viability” value is 101%. For `Cc1ccc(-c2nc3ccccn3c2Nc2ccccc2)o1` the value was 85.7%; for `CCc1ccc(NC(=O)C(=O)NNC(=O)c2cccc(OC)c2)cc1`, 96%. For `Cc1ccc(NCCC(=O)c2cccs2)cc1` the value was 101% [at 5 µM]; for `CC1(C(=O)OCC(=O)Nc2nnc(-c3ccccc3)o2)CC1(Cl)Cl` (stereo unspecified), 99%.

In the case of `O=C(COc1ccc(Cl)cc1)Nc1ccc(Cl)cn1`, the “viability” value was 96.5%. Take `Cn1c(=O)c(Oc2ccc(Cl)cc2)c(O)c2ccccc21`: the “viability” value is 115%.

As to `Cc1ccccc1OCCNc1cc(N2CC(C)NC(C)C2)ccc1[N+](=O)[O-]` (stereo unspecified), the “viability” value is 77%. `CC1CCCN(CCCOc2ccc([N+](=O)[O-])cc2)C1` (stereo unspecified): the “viability” value is 92.2%. On to `CCOc1ccc(-c2cc(CCCC(=O)NCCC(C)C)no2)cc1`, for which the “viability” value was 96.5% [at 5 µM]. For `O=C1OC(/C=C/c2ccccc2)=NC/1=C\c1cccnc1`, the “viability” value is 93.5%. For `Cc1ccc(C2=N/C(=C\c3cccnc3)C(=O)O2)cc1` the value was 101%; for `COc1ccc(-c2cc(=O)oc(-c3cccc(C)c3)n2)cc1`, 89.9%. Next, `O=C(CCC1CCCC1)Nc1ccc(Br)cn1`: 110%.

As for `Cc1cc(C)n(-c2nc(NCCCO)c3c4c(sc3n2)CCCC4)n1`, the “viability” value was 85.3%. As for `CCOC(=O)c1sc2nc(CSc3ccccc3)nc(NCCN(C)C)c2c1C`, the “viability” value was 97.6%. Regarding `CC1=C/C(=N\OS(=O)(=O)c2ccccc2)C(C)=CC1=O`, the “viability” value was 86.8%.

For the molecule `O=C1CSC(=S)N1Cc1cccnc1`, the “viability” value was 77.9%. For the molecule `COc1cccc(C(=O)OCn2nnc3ccccc3c2=O)c1OC`, the “viability” value is 108%. For `O=C(OCn1nnc2ccccc2c1=O)c1ccc(Br)o1` the value was 101%. For the molecule `c1ccc(-c2nc3c(ccc4ccccc43)[nH]2)nc1`, the “viability” value is 83.3%.

For `O=[N+]([O-])c1ccc(-c2nc3ccc([N+](=O)[O-])cc3[nH]2)cc1`, the “viability” value is 74.4%. Next, `CCOC(=O)CNCCC(=O)c1ccc(Br)cc1`: 105%. For `COc1cc(OC)c2c(OC)cccc2n1` the value was 96.1%; for `CCN1CCN(c2ccc(S(=O)(=O)N3CCCCC3)cc2NC(=O)c2ccc([N+](=O)[O-])s2)CC1`, 102% [at 5 µM]; for `C/C(=N/NC(=O)c1cc2ccccc2cc1O)C1C(=O)c2ccccc2C1=O`, 98.7%. Next, `CCN(CC)c1ccc2cc(C(=O)NCc3ccc(F)cc3)c(=N)oc2c1`: 82.6%. In the case of `COCCSc1nnc(NC(=O)CCS(=O)(=O)Cc2ccccc2)s1`, the “viability” value is 108%. Next, `CCC(C)n1nnc2c(=O)oc3ccccc3c21` (stereo unspecified): 107%. For the molecule `O=C(Nc1ncc([N+](=O)[O-])s1)c1cccs1`, the “viability” value is 72.9%.

One may read the viability as a read-out of living cells in per cent, often relative to untreated cells.

Source of the values: PubChem BioAssay AID489018 (Southern Research Specialized Biocontainment Screening …, 2010).
